Assay results published in the supplement of paper PMC11732987, “Enantioselective OTUD7B fragment discovery through chemoproteomics screening and high-throughput optimisation” (Communications Chemistry, 2025).

What was measured:
Experiment in all cases: log2 ratio of Biotin-Ahx-Ub-VS probe labelling (fragment/DMSO); higher = less target engagement (more negative = stronger competition), active = hit call of the paper (q ≤ 0.05, log2 ratio ≤ -1)
Settings in all cases: compound concentration: 200 uM; treatment time: 3 h
USP42 = molecular target: T1, USP42 (UniProt Q9H9J4)
T1 sequence (whole entry): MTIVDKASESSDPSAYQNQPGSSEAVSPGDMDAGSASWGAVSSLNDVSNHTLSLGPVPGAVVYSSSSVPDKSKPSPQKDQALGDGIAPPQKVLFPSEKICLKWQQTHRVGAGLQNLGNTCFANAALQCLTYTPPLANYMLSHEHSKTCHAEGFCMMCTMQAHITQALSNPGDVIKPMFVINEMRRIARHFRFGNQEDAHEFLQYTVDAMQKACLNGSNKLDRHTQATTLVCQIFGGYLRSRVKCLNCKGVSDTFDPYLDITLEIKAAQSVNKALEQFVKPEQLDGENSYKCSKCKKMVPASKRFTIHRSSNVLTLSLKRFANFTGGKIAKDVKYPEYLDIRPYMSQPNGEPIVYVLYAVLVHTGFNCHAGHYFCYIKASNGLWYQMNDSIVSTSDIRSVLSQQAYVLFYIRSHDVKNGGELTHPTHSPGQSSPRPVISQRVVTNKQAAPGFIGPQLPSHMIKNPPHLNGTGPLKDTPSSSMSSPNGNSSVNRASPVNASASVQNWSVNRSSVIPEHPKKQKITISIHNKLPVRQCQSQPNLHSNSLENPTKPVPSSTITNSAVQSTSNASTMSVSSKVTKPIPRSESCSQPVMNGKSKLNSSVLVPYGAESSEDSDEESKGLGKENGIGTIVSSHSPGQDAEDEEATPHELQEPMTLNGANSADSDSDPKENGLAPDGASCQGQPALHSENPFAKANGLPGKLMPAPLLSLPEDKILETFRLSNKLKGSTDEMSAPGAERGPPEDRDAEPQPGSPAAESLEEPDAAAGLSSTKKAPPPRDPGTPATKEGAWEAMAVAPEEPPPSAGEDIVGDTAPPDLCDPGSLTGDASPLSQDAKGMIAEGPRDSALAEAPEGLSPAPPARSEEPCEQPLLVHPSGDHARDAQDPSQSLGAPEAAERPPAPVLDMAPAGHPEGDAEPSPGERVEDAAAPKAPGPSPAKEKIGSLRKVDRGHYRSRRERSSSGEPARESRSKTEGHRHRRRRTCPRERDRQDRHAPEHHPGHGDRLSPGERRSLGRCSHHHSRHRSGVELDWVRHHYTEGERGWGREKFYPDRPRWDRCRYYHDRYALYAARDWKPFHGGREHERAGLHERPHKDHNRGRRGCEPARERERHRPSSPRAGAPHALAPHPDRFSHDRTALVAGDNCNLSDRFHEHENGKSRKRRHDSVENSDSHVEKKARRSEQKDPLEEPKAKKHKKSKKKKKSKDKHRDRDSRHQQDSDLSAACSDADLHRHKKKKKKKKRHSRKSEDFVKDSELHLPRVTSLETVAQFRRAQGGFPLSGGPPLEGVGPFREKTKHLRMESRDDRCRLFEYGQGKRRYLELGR
How it was run: (§1)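 Labelled DUBs from HEK293T lysate were NeutrAvidin-enriched, digested with LysC and trypsin, and run by diaPASEF LC-MS/MS. Before that, each 495 µg sample in Tris/CHAPS/IGEPAL buffer with protease inhibitors was treated in triplicate with fragment at 200 µM or vehicle for 3 h, then with Biotin-Ahx-Ub-VS at 0.5 µM final for 1 h. Values are average log2 ratios of fragment over vehicle by unpaired t-test, based on global-median-normalised Spectronaut label-free quantities from proteins with ≥2 unique peptides.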

USP46 = USP46 (UniProt P62068)
How it was run: as §1

USP47 = molecular target: T2, USP47 (UniProt Q96K76)
T2 sequence (whole entry): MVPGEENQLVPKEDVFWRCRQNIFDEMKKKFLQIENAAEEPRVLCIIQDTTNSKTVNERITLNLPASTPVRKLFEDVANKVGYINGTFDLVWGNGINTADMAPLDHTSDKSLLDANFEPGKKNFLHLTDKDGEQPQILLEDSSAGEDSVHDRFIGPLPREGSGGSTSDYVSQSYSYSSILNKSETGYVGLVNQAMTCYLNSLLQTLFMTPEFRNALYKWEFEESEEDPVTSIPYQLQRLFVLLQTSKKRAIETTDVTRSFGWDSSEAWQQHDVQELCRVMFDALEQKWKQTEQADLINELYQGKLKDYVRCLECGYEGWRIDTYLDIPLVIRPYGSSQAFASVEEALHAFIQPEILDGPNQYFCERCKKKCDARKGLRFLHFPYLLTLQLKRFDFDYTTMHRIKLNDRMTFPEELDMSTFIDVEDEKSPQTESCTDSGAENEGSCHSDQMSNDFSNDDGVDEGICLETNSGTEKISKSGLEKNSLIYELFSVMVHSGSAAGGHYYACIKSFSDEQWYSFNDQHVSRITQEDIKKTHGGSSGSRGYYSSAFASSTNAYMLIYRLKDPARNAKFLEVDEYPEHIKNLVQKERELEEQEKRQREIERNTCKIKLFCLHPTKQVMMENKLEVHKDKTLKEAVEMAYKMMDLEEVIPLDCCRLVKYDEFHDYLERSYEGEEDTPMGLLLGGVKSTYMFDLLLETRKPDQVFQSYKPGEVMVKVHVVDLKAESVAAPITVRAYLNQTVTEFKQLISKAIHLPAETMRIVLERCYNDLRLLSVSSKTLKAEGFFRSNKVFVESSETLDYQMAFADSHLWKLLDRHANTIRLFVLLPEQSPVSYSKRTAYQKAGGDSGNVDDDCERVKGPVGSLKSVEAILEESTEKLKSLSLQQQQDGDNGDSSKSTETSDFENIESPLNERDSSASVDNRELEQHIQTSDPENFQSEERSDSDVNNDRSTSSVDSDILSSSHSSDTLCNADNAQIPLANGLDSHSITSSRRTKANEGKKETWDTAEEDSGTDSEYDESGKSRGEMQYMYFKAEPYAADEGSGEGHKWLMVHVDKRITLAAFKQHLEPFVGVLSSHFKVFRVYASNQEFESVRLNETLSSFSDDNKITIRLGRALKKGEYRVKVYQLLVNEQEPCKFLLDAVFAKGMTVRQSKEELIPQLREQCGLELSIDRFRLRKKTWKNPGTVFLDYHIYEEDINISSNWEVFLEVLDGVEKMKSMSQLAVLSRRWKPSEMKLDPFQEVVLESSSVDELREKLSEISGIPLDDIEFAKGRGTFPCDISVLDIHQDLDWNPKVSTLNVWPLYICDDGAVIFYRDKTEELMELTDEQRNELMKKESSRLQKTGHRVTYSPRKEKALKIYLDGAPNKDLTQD
How it was run: as §1

USP48 = molecular target: T3, USP48 (UniProt Q86UV5)
T3 sequence (whole entry): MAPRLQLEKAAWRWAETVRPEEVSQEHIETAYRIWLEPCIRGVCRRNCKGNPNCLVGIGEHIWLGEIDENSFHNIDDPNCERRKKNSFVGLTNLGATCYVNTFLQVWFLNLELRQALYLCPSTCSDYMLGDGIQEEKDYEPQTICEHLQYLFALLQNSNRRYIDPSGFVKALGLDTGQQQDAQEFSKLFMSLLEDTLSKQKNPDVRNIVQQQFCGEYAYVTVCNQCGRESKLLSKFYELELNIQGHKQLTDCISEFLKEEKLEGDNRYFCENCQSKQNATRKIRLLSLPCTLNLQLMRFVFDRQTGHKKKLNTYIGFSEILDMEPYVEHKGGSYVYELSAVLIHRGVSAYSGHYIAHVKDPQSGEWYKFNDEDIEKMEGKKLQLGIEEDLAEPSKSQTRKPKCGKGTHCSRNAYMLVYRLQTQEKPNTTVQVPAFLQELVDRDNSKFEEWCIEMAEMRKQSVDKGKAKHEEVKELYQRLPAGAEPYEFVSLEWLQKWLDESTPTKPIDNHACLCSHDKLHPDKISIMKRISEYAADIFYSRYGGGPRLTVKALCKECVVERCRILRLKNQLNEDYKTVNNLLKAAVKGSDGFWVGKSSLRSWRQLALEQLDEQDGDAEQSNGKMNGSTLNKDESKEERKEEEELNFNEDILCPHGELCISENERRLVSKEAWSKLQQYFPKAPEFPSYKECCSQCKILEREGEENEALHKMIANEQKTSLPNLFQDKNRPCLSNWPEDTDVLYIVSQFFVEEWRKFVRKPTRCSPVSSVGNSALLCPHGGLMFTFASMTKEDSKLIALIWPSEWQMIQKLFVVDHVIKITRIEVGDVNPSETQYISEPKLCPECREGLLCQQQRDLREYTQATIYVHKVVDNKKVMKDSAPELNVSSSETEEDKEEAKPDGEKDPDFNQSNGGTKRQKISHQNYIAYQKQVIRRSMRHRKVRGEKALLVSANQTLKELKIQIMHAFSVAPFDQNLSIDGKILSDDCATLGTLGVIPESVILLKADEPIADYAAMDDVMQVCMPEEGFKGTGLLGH
How it was run: as §1

USP5 = molecular target: T4, USP5 (UniProt P45974)
T4 sequence (whole entry): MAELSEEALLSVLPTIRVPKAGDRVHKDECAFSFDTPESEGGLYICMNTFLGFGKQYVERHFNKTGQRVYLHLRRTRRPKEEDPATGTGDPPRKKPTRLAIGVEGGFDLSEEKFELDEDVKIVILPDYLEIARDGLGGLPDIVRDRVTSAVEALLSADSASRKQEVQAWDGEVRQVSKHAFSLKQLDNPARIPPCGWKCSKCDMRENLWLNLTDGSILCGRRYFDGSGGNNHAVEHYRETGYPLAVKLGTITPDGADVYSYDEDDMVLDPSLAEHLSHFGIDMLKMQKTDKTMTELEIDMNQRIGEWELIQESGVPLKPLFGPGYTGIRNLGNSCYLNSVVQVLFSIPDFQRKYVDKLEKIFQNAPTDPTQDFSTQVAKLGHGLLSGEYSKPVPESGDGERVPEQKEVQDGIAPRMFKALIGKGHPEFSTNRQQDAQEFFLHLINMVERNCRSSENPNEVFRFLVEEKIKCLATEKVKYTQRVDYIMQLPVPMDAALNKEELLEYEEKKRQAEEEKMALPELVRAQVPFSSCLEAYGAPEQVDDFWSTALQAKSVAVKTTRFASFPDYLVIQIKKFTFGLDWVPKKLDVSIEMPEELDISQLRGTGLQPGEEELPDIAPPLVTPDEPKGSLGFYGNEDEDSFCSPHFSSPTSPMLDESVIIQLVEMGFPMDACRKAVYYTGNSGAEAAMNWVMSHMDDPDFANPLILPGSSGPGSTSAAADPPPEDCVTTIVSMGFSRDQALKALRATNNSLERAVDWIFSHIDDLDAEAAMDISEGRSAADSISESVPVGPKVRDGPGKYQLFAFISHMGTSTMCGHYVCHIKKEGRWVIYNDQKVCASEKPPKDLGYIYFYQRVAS
How it was run: as §1

USP54 = USP54 (UniProt Q70EL1)
How it was run: as §1

USP7 = USP7 (UniProt Q93009)
How it was run: as §1

USP8 = molecular target: T5, USP8 (UniProt P40818)
T5 sequence (whole entry): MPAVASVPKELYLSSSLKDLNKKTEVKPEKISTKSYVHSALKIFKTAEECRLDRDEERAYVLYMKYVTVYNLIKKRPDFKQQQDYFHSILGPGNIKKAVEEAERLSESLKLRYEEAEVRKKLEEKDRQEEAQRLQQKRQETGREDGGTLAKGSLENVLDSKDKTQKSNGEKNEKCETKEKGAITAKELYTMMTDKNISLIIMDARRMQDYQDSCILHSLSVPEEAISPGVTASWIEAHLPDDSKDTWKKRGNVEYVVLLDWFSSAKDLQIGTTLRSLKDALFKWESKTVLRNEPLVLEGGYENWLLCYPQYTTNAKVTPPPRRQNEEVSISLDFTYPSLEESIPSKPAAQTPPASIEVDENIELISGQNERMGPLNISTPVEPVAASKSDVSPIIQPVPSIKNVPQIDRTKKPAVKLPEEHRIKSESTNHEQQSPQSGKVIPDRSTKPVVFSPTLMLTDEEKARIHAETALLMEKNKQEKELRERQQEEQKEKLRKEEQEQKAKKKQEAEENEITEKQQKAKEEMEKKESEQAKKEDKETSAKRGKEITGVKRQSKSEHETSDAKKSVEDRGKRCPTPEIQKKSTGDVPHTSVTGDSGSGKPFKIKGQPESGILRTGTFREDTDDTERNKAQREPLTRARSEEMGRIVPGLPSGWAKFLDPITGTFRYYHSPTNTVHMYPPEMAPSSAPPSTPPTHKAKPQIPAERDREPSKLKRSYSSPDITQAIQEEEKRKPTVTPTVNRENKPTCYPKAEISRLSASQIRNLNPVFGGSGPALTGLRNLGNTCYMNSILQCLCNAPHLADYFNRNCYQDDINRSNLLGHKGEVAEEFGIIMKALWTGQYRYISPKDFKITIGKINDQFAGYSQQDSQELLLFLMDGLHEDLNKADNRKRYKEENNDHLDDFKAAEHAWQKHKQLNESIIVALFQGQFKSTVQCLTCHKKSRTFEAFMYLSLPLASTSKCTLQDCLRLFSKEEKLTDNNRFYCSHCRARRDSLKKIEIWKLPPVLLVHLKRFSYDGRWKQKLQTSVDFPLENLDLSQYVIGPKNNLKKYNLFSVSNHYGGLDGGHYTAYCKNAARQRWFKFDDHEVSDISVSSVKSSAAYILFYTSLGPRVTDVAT
How it was run: as §1

Measured: log2 ratio of Biotin-Ahx-Ub-VS probe labelling

USP7, sequence (Q93009 whole entry, looked up): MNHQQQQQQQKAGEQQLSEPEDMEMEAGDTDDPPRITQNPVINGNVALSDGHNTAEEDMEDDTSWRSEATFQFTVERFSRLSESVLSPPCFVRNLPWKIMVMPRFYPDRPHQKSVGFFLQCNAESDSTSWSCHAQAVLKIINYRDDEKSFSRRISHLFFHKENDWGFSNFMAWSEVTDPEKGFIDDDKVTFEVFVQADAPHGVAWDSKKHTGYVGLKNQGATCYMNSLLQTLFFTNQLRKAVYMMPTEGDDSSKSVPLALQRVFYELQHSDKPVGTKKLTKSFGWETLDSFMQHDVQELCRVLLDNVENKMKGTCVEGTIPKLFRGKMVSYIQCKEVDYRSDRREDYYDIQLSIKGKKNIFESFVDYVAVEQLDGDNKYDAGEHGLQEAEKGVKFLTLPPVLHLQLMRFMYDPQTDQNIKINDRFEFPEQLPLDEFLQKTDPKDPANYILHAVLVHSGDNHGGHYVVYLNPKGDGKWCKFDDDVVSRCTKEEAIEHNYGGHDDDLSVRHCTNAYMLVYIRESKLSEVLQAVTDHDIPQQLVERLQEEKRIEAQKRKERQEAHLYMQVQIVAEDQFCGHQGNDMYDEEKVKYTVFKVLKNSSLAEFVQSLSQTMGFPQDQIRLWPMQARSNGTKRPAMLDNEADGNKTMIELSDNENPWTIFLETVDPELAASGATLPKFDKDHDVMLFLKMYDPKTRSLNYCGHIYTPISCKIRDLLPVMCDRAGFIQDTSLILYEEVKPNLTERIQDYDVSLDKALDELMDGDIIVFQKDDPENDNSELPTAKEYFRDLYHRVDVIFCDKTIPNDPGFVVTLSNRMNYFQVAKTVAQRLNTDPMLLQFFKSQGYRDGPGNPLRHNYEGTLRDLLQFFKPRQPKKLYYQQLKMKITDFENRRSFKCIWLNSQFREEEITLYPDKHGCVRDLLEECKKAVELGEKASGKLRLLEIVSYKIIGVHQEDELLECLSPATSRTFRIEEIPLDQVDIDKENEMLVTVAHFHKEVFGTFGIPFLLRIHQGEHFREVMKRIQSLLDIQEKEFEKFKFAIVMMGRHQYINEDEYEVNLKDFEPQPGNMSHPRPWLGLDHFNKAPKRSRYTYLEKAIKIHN
USP54, sequence (Q70EL1 whole entry): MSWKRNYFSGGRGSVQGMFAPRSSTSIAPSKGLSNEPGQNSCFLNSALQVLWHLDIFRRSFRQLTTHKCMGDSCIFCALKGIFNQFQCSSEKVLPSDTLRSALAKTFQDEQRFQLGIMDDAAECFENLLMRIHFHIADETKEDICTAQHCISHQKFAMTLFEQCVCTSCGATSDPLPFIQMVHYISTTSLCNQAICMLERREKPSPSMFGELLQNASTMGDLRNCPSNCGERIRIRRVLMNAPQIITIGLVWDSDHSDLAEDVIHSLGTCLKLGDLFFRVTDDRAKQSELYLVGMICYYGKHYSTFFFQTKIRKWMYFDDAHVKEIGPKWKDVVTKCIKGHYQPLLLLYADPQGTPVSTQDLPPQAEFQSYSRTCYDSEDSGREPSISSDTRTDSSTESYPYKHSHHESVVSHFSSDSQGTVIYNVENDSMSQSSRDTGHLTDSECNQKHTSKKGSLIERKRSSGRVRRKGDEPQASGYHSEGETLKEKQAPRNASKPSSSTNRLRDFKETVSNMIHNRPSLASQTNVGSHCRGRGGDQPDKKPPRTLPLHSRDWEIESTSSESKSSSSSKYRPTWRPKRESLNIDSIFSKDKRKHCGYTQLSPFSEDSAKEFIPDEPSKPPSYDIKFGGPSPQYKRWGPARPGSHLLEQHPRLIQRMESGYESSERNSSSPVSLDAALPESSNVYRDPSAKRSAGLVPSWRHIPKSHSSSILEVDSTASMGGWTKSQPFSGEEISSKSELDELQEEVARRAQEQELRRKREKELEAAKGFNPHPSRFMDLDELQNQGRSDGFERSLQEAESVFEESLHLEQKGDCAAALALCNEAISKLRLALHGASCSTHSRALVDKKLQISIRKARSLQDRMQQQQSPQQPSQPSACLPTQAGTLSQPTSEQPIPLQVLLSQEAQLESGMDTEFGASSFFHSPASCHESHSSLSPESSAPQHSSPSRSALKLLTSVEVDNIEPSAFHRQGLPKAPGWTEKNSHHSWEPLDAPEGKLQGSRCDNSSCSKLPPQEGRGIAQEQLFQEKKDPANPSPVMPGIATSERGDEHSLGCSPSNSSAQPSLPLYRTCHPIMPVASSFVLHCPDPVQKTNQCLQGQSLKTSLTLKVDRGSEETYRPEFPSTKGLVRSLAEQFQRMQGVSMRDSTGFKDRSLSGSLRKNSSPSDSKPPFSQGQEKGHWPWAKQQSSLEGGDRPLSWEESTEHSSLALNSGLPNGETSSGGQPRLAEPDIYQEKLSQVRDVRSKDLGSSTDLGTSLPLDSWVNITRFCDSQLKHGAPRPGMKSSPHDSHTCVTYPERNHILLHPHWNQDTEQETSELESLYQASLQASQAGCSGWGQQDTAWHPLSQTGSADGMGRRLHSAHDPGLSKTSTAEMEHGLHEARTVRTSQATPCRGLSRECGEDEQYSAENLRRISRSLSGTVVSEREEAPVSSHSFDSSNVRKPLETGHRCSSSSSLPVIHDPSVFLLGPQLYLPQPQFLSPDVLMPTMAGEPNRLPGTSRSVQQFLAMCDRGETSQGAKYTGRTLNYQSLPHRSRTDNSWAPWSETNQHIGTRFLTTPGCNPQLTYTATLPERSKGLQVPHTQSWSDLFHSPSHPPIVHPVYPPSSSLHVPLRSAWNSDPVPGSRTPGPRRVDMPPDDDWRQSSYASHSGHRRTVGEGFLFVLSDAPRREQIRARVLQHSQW
USP46, sequence (P62068 whole entry): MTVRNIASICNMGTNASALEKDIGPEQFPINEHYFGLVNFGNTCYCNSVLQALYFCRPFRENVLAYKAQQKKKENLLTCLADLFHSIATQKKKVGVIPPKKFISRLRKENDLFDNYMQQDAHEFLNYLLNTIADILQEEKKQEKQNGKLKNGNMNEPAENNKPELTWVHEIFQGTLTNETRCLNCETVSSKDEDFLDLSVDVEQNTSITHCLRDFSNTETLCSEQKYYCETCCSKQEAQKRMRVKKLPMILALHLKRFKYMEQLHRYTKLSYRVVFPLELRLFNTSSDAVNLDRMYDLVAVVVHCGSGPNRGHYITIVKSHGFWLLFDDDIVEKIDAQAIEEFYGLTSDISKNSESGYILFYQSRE

CCN(Cc1ccc(C#N)cc1F)C(=O)CCl
inactive: USP42 -0.249 | USP46 -0.114 | USP47 -0.791 | USP5 0.258 | USP54 0.521 | USP8 -0.229
active: USP48 -1.26 | USP7 -1.26
